According to PubChem BioAssay (Tox21):
Inconclusive results are not listed. The source made the active and inactive calls. Unless noted, calls follow the shape of the full dose curve.

What was measured:
[1] = Nuclear factor erythroid 2-related factor 2/antioxidant responsive element (Nrf2/ARE) small molecule agonists: qHTS cell viability counter screen in human keratinocytes (AID 1919968; active = well fitted curve in the direction sought with a large enough effect in the repeat runs; an effect the other way counts as inactive or inconclusive; also: nearly all actives have a fitted effect of over 55% in size)
Procedure, shortened: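 Cells of the KeratinoSens line were plated at 1,500 per well and left for 5 h before compound transfer from DMSO stocks. After a 23 h incubation (37 C, 5% CO2), CellTiter-Fluor was added. Signal was taken as fluorescence intensity 1 h later.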

[2] = Nuclear factor erythroid 2-related factor 2/antioxidant responsive element (Nrf2/ARE) small molecule agonists: luciferase reporter gene qHTS assay in human keratinocytes (AID 1919969); also: nearly all actives have a fitted effect of over 35% in size
[3] = molecular target: KiSS-1 receptor (Homo sapiens) (UniProt Q969F8); experiment: Human kisspeptin (KISS1R) small molecule agonists, calcium flux assay in KISS1R-HEK293 cells (AID 1920064; active = well fitted curve in the direction sought with a large enough effect in the repeat runs; an effect the other way counts as inactive or inconclusive)
Procedure, shortened: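 Cell line: HEK293, stable human KISS1R. Dye loading 1 h at 37 C after 18 h culture. Read: kinetic fluorescence, 480/540 nm, 3 min at 1 s intervals.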

[4] = G protein-coupled receptor (GPCR) small molecule agonists, calcium flux assay: HEK293 wild type cell line counter screen (AID 1920065)
Procedure, shortened: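 Tox21 10K compounds, 15 concentrations each in triplicate, pin-transferred in DMSO onto dye-loaded cells; kinetic read at 480/540 nm for 3 min, 1 s intervals.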

[5] = p53 small molecule agonists, cell-based qHTS assay with human liver microsomes (AID 1963577)
Procedure, shortened: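 Cells carrying a p53-responsive bla reporter were rested 5 h (37 C, 5% CO2) before compound transfer. Human liver microsomes plus NADPH, 0.5 mg/mL final apiece, supplied metabolism during the 16 h 37 C exposure.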

[6] = p53 small molecule agonists, cell-based qHTS assay with rat liver microsomes (AID 1963578)
Procedure, shortened: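 Fluorescence from a beta-lactamase reporter under a p53 response element was measured after cells had been incubated 16 h at 37 C with test compound and rat liver microsomes plus NADPH (0.5 mg/mL final each).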

[7] = p53 small molecule agonists, cell-based qHTS assay with human liver microsomes: qHTS cell viability counter screen (AID 1963579); also: nearly all actives have a fitted effect of over 45% in size
Procedure, shortened: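 Seed p53RE-bla cells at 4,000 per well; incubate 5 h at 37 C; add compound, human liver microsomes and NADPH; incubate 16 h at 37 C; add CellTiter-Glo; after 30 min at room temperature, read luminescence.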

[8] = p53 small molecule agonists, cell-based qHTS assay with rat liver microsomes: qHTS cell viability counter screen (AID 1963580); also: nearly all actives have a fitted effect of over 45% in size
Procedure, shortened: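 Cytotoxicity counter screen: intracellular ATP read by CellTiter-Glo luminescence in the p53 reporter wells. HCT-116 p53RE-bla cells were treated for 16 h at 37 C alongside rat liver microsomes and NADPH, each 0.5 mg/mL final.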

[9] = p53 small molecule agonists, cell-based qHTS assay: qHTS cell viability counter screen (AID 1963581); also: nearly all actives have a fitted effect of over 45% in size
Procedure, shortened: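 ATP content measured by luminescence in HCT-116 p53RE-bla cells treated 16 h at 37 C, same wells as the reporter screen.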

[10] = p53 small molecule agonists, cell-based qHTS assay (AID 1963582; active = well fitted activation curve with a large enough effect in the signal ratio in the repeat runs, not every such curve was filed as active; the % refers to the signal ratio)
Procedure, shortened: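 16 h compound exposure (37 C) of p53 response element–bla cells, preceded by 5 h recovery at 37 C/5% CO2; read-out via LiveBLAzer B/G FRET substrate, 2 h RT, fluorescence intensity.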

[11] = cAMP Responsive Elements (CRE) small molecule antagonists, cell-based qHTS assay (AID 1963591; active = well fitted inhibition curve with a large enough effect in the signal ratio in the repeat runs, not every such curve was filed as active; the % refers to the signal ratio)
Procedure, shortened: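 First, CRE-bla HEK293T cells settled 18 h at 37 C. Next, compound and 0.25 uM final NKH477 were applied for 3 h. Last, LiveBLAzer B/G substrate was loaded for 2 h at room temperature.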

[12] = molecular target: Beta-2 adrenergic receptor (Homo sapiens) (UniProt P07550); experiment: Adrenergic beta2 receptor (ADRB2) small molecule antagonists, cell-based qHTS assay (AID 1963592); also: series mostly up to about 92 µM; nearly all actives have a fitted effect of over 50% in size
Procedure, shortened: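 Assay format: CHO-ADRB2 cells, 18-20hr seeding at 37C/5% CO2, then compound plus 1nM isoproterenol agonist mix for 0.5hr RT. Homogeneous time-resolved fluorescence cAMP detection after 1hr, expressed as 665/615 nm ratio.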

[13] = molecular target: Beta-2 adrenergic receptor (Homo sapiens) (UniProt P07550); experiment: Adrenergic beta2 receptor (ADRB2) small molecule agonists, cell-based qHTS assay (AID 1963593);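 also: CHO cells stably overexpressing human ADRB2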
Procedure, shortened: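 CHO cells stably over-expressing ADRB2 were plated overnight at 37C, then dosed with compounds plus a stimulation mix containing 100uM IBMX and 25uM Ro-20-1724 for 0.5hr at room temperature. cAMP was measured by HTRF competition, 1hr.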

[14] = molecular target: D(2) dopamine receptor (Homo sapiens) (UniProt P14416); experiment: Dopamine D2 receptor (DRD2) small molecule agonists, cell-based qHTS assay (AID 1963594); also: nearly all actives have a fitted effect of over 35% in size
Procedure, shortened: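 cAMP accumulation in DRD2-HEK293 cells measured by HTRF after 1 h detection; compounds added 10 min before NKH477 (200nM […]) forskolin-analogue stimulation, 30 min at room temperature, with Ro20-1724 present at 0.1 mM final.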

[15] = molecular target: D(2) dopamine receptor (Homo sapiens) (UniProt P14416); experiment: Dopamine D2 receptor (DRD2) small molecule antagonists, cell-based qHTS assay (AID 1963595; active = well fitted inhibition curve with a large enough effect in the signal ratio in the repeat runs, with a control signal flat; the % refers to the signal ratio)
Procedure, shortened: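 Antagonist mode in DRD2-HEK293 cells: after compound addition with 0.1 mM Ro20-1724, cells received quinpirole (12 nM) and NKH477 (200 nM) for 30 min at room temperature; HTRF cAMP read after 1 h detection.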

[16] = molecular target: 5-hydroxytryptamine receptor 2A (Homo sapiens) (UniProt P28223); experiment: 5-hydroxytryptamine receptor 2A (HTR2A) small molecule antagonists, cell-based qHTS assay (AID 1963586); also: nearly all actives have a fitted effect of over 45% in size
Procedure, shortened: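 CHO cells stably expressing human HTR2A were plated for 18 h at 37 C, then loaded with calcium dye for 1 h. Compounds were preincubated 5 min at room temperature before DOI (4 nM solution) was added. Kinetic fluorescence was read for 3 min.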

[17] = molecular target: 5-hydroxytryptamine receptor 2A (Homo sapiens) (UniProt P28223); experiment: 5-hydroxytryptamine receptor 2A (HTR2A) small molecule agonists, cell-based qHTS assay (AID 1963587); also: nearly all actives have a fitted effect of over 30% in size
Procedure, shortened: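 Kinetic calcium-flux fluorescence (2 min, 1 sec intervals) after compound addition in agonist mode. HTR2A-CHO cells were cultured 18 h, then dye-loaded 1 h at 37 C.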

[18] = molecular target: Muscarinic acetylcholine receptor M1 (Homo sapiens) (UniProt P11229); experiment: Cholinergic receptor muscarinic 1 (CHRM1) small molecule antagonists, cell-based qHTS assay (AID 1963588); also: nearly all actives have a fitted effect of over 40% in size
Procedure, shortened: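 Compounds were tested at 15 concentrations in three independent runs. Dye-loaded CHRM1-CHO cells were exposed 5 min at room temperature before stimulation by acetylcholine added at 50nM. Intracellular calcium was read kinetically on FDSS for 3 min.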

[19] = molecular target: Muscarinic acetylcholine receptor M1 (Homo sapiens) (UniProt P11229); experiment: Cholinergic receptor muscarinic 1 (CHRM1) small molecule agonists, cell-based qHTS assay (AID 1963589); also: nearly all actives have a fitted effect of over 35% in size
Procedure, shortened: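 Homogeneous fluorescence calcium flux, agonist mode. Human M1-expressing CHO cells; compound dosed at 15 concentrations, three independent runs; signal sampled every 1 sec.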

[20] = cAMP Responsive Elements (CRE) small molecule agonists, cell-based qHTS assay (AID 1963590)
Procedure, shortened: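 HEK 293T cells stably bearing CRE-bla were plated at 2,000 cells per well and rested 18 h. Compounds, positive controls or DMSO were added for 3 h at 37 C. LiveBLAzer B/G substrate was then loaded for 2 h at room temperature.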
% is scaled to controls: 0 for no effect and ±100 for the full control effect.

Chain of D(2) dopamine receptor (Homo sapiens) (P14416 whole entry, looked up): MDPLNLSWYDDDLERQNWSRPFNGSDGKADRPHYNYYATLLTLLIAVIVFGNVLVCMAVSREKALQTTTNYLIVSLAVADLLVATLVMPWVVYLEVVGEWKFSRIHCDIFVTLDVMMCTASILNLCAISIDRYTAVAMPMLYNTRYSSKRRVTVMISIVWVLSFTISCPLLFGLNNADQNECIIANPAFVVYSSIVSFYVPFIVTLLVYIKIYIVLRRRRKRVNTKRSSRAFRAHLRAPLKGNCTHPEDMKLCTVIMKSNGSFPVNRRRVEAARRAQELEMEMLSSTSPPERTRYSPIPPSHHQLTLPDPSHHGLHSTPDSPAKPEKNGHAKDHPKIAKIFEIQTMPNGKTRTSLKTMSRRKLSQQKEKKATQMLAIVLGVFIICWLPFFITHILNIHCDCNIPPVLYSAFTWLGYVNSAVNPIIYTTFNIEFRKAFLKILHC
Chain of KiSS-1 receptor (Homo sapiens) (Q969F8 whole entry, looked up): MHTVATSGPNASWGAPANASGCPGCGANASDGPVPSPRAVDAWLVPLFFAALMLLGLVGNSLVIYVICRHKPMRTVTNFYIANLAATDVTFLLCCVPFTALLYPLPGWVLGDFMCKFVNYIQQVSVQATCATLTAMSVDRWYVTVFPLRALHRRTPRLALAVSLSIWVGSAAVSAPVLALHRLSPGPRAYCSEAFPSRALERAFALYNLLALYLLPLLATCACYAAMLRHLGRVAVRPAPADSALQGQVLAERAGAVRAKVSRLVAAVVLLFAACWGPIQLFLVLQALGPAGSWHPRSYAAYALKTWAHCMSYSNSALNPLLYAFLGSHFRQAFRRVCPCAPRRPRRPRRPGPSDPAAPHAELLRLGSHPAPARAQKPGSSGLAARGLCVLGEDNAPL
Chain of Beta-2 adrenergic receptor (Homo sapiens) (P07550 whole entry, looked up): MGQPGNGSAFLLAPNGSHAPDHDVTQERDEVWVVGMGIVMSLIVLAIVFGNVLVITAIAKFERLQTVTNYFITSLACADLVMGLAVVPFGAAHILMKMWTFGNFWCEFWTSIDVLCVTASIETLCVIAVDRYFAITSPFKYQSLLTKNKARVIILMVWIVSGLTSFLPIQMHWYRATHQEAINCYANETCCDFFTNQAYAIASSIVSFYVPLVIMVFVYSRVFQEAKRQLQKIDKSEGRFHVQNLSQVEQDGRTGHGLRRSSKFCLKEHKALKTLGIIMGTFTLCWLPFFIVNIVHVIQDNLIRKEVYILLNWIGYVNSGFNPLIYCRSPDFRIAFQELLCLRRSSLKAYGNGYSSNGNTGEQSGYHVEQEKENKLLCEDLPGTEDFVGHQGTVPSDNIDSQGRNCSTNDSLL
Chain of 5-hydroxytryptamine receptor 2A (Homo sapiens) (P28223 whole entry, looked up): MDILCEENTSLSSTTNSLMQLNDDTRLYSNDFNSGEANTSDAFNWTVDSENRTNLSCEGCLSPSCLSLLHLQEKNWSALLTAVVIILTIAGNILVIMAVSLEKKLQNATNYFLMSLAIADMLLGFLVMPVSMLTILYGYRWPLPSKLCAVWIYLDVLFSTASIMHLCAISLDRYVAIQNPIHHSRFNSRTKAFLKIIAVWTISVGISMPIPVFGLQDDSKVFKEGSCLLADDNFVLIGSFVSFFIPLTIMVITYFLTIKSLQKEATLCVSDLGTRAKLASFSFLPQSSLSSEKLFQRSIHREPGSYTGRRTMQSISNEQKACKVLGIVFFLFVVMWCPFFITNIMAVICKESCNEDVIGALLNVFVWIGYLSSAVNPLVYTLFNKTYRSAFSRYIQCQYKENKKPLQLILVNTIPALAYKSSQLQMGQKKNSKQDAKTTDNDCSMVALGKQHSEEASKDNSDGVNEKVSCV
Chain of Muscarinic acetylcholine receptor M1 (Homo sapiens) (P11229 whole entry, looked up): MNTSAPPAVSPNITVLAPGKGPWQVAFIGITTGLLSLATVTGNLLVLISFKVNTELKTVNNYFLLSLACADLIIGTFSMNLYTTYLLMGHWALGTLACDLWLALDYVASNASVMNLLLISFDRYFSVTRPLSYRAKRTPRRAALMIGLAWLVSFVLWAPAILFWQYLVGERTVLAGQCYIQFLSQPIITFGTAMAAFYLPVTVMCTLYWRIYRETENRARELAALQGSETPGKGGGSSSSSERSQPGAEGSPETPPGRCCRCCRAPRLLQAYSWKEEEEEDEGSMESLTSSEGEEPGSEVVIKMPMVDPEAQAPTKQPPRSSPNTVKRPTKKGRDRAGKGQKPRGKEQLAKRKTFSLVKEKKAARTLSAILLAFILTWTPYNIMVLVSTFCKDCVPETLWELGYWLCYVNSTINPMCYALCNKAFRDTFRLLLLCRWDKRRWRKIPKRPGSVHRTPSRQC

O=C(O)CCNC(=O)c1ccccc1
inactive: Potency [1] | Potency [2] | outcome [3] | outcome [4] | Potency [5] | Potency [6] | Potency [7] | Potency [8] | Potency [9] | Potency [10] | Potency [11] | Potency [12] | Potency [13] | Potency [14] | Potency [15]

NC1[C@H]2CN(c3nc4c(cc3F)c(=O)c(C(=O)O)cn4-c3ccc(F)cc3F)C[C@@H]12 (stereo partly drawn)
inactive: Potency [1] | Potency [2] | outcome [3] | outcome [4] | Potency [5] | Potency [6] | Potency [7] | Potency [8] | Potency [9] | Potency [12] | Potency [14] | Potency [15]

O=C(Nc1ccc(Cl)c(Cl)c1)C1CC1
inactive: Potency [1] | Potency [2] | outcome [3] | outcome [4] | Potency [5] | Potency [6] | Potency [8] | Potency [9] | Potency [10] | Potency [16] | Potency [17] | Potency [18] | Potency [19] | Potency [20] | Potency [11] | Potency [12] | Potency [14] | Potency [15]

CCCCCCCC/C=C\CCCCCCCC(=O)OC
inactive: Potency [1] | Potency [2] | outcome [3] | outcome [4] | Potency [5] | Potency [6] | Potency [8] | Potency [9] | Potency [17] | Potency [18] | Potency [19] | Potency [20] | Potency [12] | Potency [13] | Potency [15]

O=C(O)c1ccc2c(c1)nc(C(=O)NC1CCN(C3CC3)CC1)n2Cc1cc(-c2ccc(Cl)s2)on1
inactive: activity change, negative = cytotoxicity [1] 2.24% [at 19 µM] | activity, positive = activation [2] 2.61% [at 19 µM] | activation [3] -0.617% [at 15.8 µM] | activation [4] 0.0965% [at 11.8 µM] | activation [5] -1.92% [at 13.5 µM] | activation [6] -2.62% [at 13.6 µM] | activity change, negative = cytotoxicity [8] 1.71% [at 13.5 µM] | activation [10] -1.36% [at 13.5 µM] | activity, negative = inhibition [16] -29.3% [at 12.7 µM] | activity, negative = inhibition [18] -5% [at 12.6 µM] | activation [19] -0.218% [at 15.8 µM] | activity change, negative = inhibition [12] -20.8% [at 19 µM] | activation [14] 23% [at 19 µM] | activity change, negative = inhibition [15] -5.22% [at 18.9 µM]

N[C@@H](COP(=O)(O)O)C(=O)O
inactive: activity change, negative = cytotoxicity [1] 7.74% [at 19 µM] | activity, positive = activation [2] 0.218% [at 19 µM] | activation [3] 0.255% [at 15.8 µM] | activation [4] -0.0564% [at 11.8 µM] | activation [5] -0.646% [at 13.5 µM] | activation [6] -0.0703% [at 13.6 µM] | activity change, negative = cytotoxicity [7] -1.17% [at 13.5 µM] | activity change, negative = cytotoxicity [8] 4.54% [at 13.5 µM] | activation [10] 1.58% [at 13.5 µM] | activity, negative = inhibition [16] -2.49% [at 12.7 µM] | activation [17] -9.17% [at 15.9 µM] | activity, negative = inhibition [18] 5.54% [at 12.6 µM] | activation [19] 11.1% [at 15.8 µM] | activation [20] -0.511% [at 19 µM] | activity change, negative = inhibition [11] -18.4% [at 18.9 µM] | activity change, negative = inhibition [12] 3.41% [at 19 µM] | activation [14] -3.09% [at 19 µM] | activity change, negative = inhibition [15] -1.71% [at 18.9 µM]

COCCO
inactive: Potency [1] | Potency [2] | outcome [3] | outcome [4] | Potency [5] | Potency [6] | Potency [8] | Potency [10] | Potency [16] | Potency [17] | Potency [18] | Potency [19] | Potency [20] | Potency [11] | Potency [14] | Potency [15]
